Data as given in the supplement of paper PMC6607015.
Where a name gives a salt, the structure may show the parent alone.

Key:
Details in all cases: compound concentration in added solution (µM; 5 µl added to 20 µl cells): 10; 18 h
[1] = tested on: A431; experiment: LBPA endosome anti-LBPA integrated intensity (sum per cell), Z-score; higher = more LBPA staining
Summary of the method: (§1)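 Four 20× images per well were taken of HeLa MZ or A431 cells that had been seeded at 3,500 per well in 20 µl onto 5 µl of 10 µM compound solution in duplicate 384-well imaging plates. Before imaging, cells were incubated 18 h, fixed in 4% PFA and stained with 6C4 anti-LBPA antibody, filipin, propidium iodide and CellTracker green. Values are Z-scores normalised in AcuityXpress from MetaXpress-derived per-cell integrated LBPA or filipin intensity, either whole-cell or within LBPA endosomes.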

[2] = tested on: HeLa MZ; experiment: as above
Summary of the method: as §1

[3] = tested on: A431; experiment: whole-cell filipin (free cholesterol) integrated intensity, Z-score; higher = more cholesterol staining
Summary of the method: as §1

[4] = tested on: HeLa MZ; experiment: as above
Summary of the method: as §1

[5] = tested on: A431; experiment: filipin (cholesterol) integrated intensity within LBPA endosomes, Z-score; higher = more cholesterol in LBPA endosomes
Summary of the method: as §1

[6] = tested on: HeLa MZ; experiment: as above
Summary of the method: as §1

| Compound | LBPA endosome anti-LBPA integrated intensity (z-score) [1] | LBPA endosome anti-LBPA integrated intensity (z-score) [2] | whole-cell filipin (z-score) [3] | whole-cell filipin (z-score) [4] | filipin (z-score) [5] | filipin (z-score) [6] |
| --- | --- | --- | --- | --- | --- | --- |
| COc1cc(Cc2cnc(N)nc2N)cc(OC)c1OC [Trimethoprim] | -0.479 | -0.434 | -0.787 | -0.667 | -0.515 | -0.558 |
| Cc1ncc(CO)c(CO)c1O [Pyridoxine hydrochloride] | -0.469 | -0.56 | -0.385 | -0.528 | -0.475 | -0.596 |
| C[C@]12C=CC(=O)C=C1CC[C@@H]1[C@@H]2[C@@H](O)C[C@@]2(C)[C@H]1CC[C@]2(O)C(=O)CO [Prednisolone] | -0.285 | -0.493 | -0.674 | -0.403 | -0.432 | -0.544 |
| C=CC1=C(C(=O)O)N2C(=O)[C@@H](NC(=O)/C(=N\O)c3csc(N)n3)[C@H]2SC1 [Cefdinir] | -0.422 | -0.414 | -0.315 | -0.322 | -0.385 | -0.46 |
| O=C(Nc1cccc2c(=O)cc(-c3nnn[nH]3)oc12)c1ccc(OCCCCc2ccccc2)cc1 [Pranlukast] | -0.507 | -1.1 | -0.413 | -0.657 | -0.501 | -0.637 |
| CC(=O)c1ccc2c(c1)N(CCCN1CCC(CCO)CC1)c1ccccc1S2 [Piperacetazine] | 4.58 | 1.54 | 2.51 | 1.35 | 3.1 | 3.21 |
| CN1CCN(c2c(F)cc3c(=O)c(C(=O)O)cn4c3c2SCC4)CC1 [Rufloxacin] | -0.614 | -0.736 | 0.0183 | -0.289 | -0.534 | -0.17 |
| COc1cc2nc(N3CCN(C(=O)c4ccco4)CC3)nc(N)c2cc1OC [Prazosin hydrochloride] | 2.82 | 1.41 | 1.2 | 0.626 | 0.829 | 0.146 |
| CNC(=C[N+](=O)[O-])NCCSCc1ccc(CN(C)C)o1 [Ranitidine hydrochloride] | -0.424 | 0.0515 | -1.03 | -1.05 | -0.524 | -0.559 |
| CC(C)NCC(O)c1ccc(NS(C)(=O)=O)cc1 (configuration not stated) [Sotalol hydrochloride] | -0.295 | -0.419 | 0.181 | 0.261 | -0.181 | -0.219 |
| CC(C)NCC(O)COc1cccc2[nH]ccc12 (configuration not stated) [Pindolol] | -0.195 | -0.563 | -0.497 | -0.0997 | -0.329 | -0.129 |
| COCC(=O)Nc1c(I)c(C(=O)NCC(O)CO)c(I)c(C(=O)N(C)CC(O)CO)c1I (configuration not stated) [Iopromide] | -0.665 | -1.68 | -0.559 | -0.164 | -0.527 | -0.574 |
| NCCNCCNCCNCCN [Tetraethylenepentamine pentahydrochloride] | -0.276 | -0.00928 | 0.0109 | 0.146 | -0.392 | -0.197 |
| Cc1cc(CC(=O)O)n(C)c1C(=O)c1ccc(Cl)cc1 [Zomepirac sodium salt] | -0.359 | 0.635 | -0.277 | 0.00846 | -0.413 | -0.439 |
| COc1ccccc1OCC(O)CN1CCN(CC(=O)Nc2c(C)cccc2C)CC1 (configuration not stated) [Ranolazine] | -0.238 | 1.53 | -0.112 | -0.533 | -0.352 | -0.221 |
| Clc1ccc(C(c2ccccc2Cl)C(Cl)Cl)cc1 (configuration not stated) [Mitotane] | -0.586 | -1.29 | -0.251 | -0.167 | -0.511 | -0.815 |
| Cc1cc(=O)n(-c2ccccc2)n1C [Antipyrine] | -0.333 | -0.475 | -0.316 | -0.0627 | -0.425 | -0.342 |
| Clc1cnccn1 [2-Chloropyrazine] | -0.346 | -0.401 | 0.139 | -0.365 | -0.401 | -0.492 |
| O=C(O)[C@H]1/C(=C/CO)O[C@@H]2CC(=O)N21 [Potassium clavulanate] | -0.48 | -0.536 | 0.227 | -0.0014 | -0.358 | -0.433 |

| Compound | LBPA endosome anti-LBPA integrated intensity (z-score) [1] | LBPA endosome anti-LBPA integrated intensity (z-score) [2] | whole-cell filipin (z-score) [3] | whole-cell filipin (z-score) [4] | filipin (z-score) [5] | filipin (z-score) [6] |
| --- | --- | --- | --- | --- | --- | --- |
| CC(=O)OCC(=O)[C@@]1(O)[C@H](C)C[C@H]2[C@@H]3CCC4=CC(=O)C=C[C@]4(C)[C@@]3(F)[C@@H](O)C[C@@]21C [Dexamethasone acetate] | -0.279 | -0.245 | -0.619 | -0.504 | -0.34 | -0.593 |
| OC(CCN1CCCCC1)(c1ccccc1)C1CCCCC1 (configuration not stated) [Trihexyphenidyl-D,L Hydrochloride] | 1.27 | 1.51 | 0.138 | -0.301 | 0.357 | 0.149 |
| CC(O)(P(=O)(O)O)P(=O)(O)O [Etidronic acid, disodium salt] | -0.428 | -0.376 | -0.14 | -0.368 | -0.461 | -0.4 |
| Nc1ccc(S(=O)(=O)c2ccc(N)cc2)cc1 [Dapsone] | -0.514 | -0.767 | -0.45 | -0.817 | -0.55 | -0.603 |
| Cc1cccc(CN2CCN(C(c3ccccc3)c3ccc(Cl)cc3)CC2)c1 (configuration not stated) [Meclozine dihydrochloride] | -0.277 | -0.335 | -0.336 | -0.815 | -0.233 | -0.413 |
| CCc1c2c(nc3ccc(OC(=O)N4CCC(N5CCCCC5)CC4)cc13)-c1cc3c(c(=O)n1C2)COC(=O)[C@]3(O)CC [Irinotecan Hydrochloride] | 0.102 | 3.21 | 3.24 | 3.96 | 0.0471 | -0.0232 |
| O=C(c1ccccc1)c1ccc2n1CCC2C(=O)O (configuration not stated) [Ketorolac tromethamine] | -0.483 | 0.0549 | -0.702 | -0.443 | -0.478 | -0.538 |
| CC[N+](CC)(CC(=O)Nc1c(C)cccc1C)Cc1ccccc1 [Denatonium benzoate] | -0.32 | -0.985 | -0.241 | -0.0671 | -0.379 | -0.548 |
| CC[N+](CC)(CC)CCC(O)(c1ccccc1)C1CCCCC1 (configuration not stated) [Tridihexethyl chloride] | -0.607 | -0.578 | -0.338 | -0.512 | -0.437 | -0.697 |
| O=C(NCC(O)CO)c1c(I)c(C(=O)NCC(O)CO)c(I)c(N(CCO)C(=O)CO)c1I (configuration not stated) [Ioversol] | -0.561 | -1.26 | -0.43 | -0.621 | -0.499 | -0.701 |
| C[C@H]1O[C@H](O[C@H]2[C@H](O)[C@@H](O)[C@@H](O[C@H]3[C@H](O)[C@@H](O)C(O)O[C@@H]3CO)O[C@@H]2CO)[C@H](O)[C@@H](O)[C@@H]1N[C@H]1C=C(CO)[C@@H](O)[C@H](O)[C@H]1O (some centres not stated) [Acarbose] | -0.482 | -0.645 | -0.828 | -0.123 | -0.508 | -0.442 |
| Cc1c(C)c2c(c(C)c1O)CCC(C)(C(=O)O)O2 (configuration not stated) [Trolox] | -0.472 | 0.342 | -0.624 | 0.128 | -0.552 | -0.401 |
| Cc1ccnc(NS(=O)(=O)c2ccc(N)cc2)n1 [Sulfamerazine] | -0.529 | -1.13 | -0.353 | -0.0674 | -0.45 | -0.567 |
| CCCc1nc(C)c2c(=O)nc(-c3cc(S(=O)(=O)N4CCN(CC)CC4)ccc3OCC)[nH]n12 [Vardenafil] | -0.314 | 1.35 | 0.127 | 0.375 | -0.156 | 0.224 |
| Nc1ccccc1S(N)(=O)=O [2-Aminobenzenesulfonamide] | -0.461 | -0.0157 | -0.474 | -0.217 | -0.417 | -0.589 |
| CCOC(=O)Nc1ccc2c(c1)N(C(=O)CCN1CCOCC1)c1ccccc1S2 [Moricizine hydrochloride] | -0.59 | 0.328 | -0.0401 | 0.0759 | -0.436 | 0.233 |
| OC(CCN1CCCCC1)(c1ccccc1)C1CC2C=CC1C2 (configuration not stated) [Biperiden hydrochloride] | 1.21 | 1.45 | -0.251 | -0.585 | 0.329 | 0.363 |
| O=C(CCCN1CCC(O)(c2ccc(Br)cc2)CC1)c1ccc(F)cc1 [Bromperidol] | 2.59 | 2.09 | 1.76 | 1.12 | 2.09 | 1.82 |
